From PubChem BioAssay
The list is not random: actives were taken first. Their share in the collection is about 2.8%.
Pol eta inh-1: DNA polymerase eta (human) inhibition. recombinant Pol eta, fluorescent DNA replication assay. 390,000 tested, 1.2% active. Potency, µM (doses to about 114 µM), hits mostly inhibitors. Q9Y253. AID 588591
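Fluorescent replication assay: 50 nM final substrate added after a 15 min room-temperature compound preincubation with 10 nM enzyme. Signal taken at 0 min and again at 10 min.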
Pol kappa inh-1: DNA polymerase kappa (human) inhibition. Q9UBT6. Potency, µM (series often up to 107 µM), actives largely listed as inhibitors. 400,000 tested, 0.53% active. purified Pol kappa, fluorescent DNA synthesis assay, 10 min. AID 588579
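50 nM final substrate added after 15 min RT preincubation of 10 nM Pol kappa with compound; fluorescence read at 0 and 10 min.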
POLI inh: inhibitors of human DNA polymerase iota; Q9UNA4; 390,000 tested, 1% active; Pol iota fluorescent replication assay, 10 min; Potency, µM (top dose mostly 115 µM), most hits filed as inhibitors; AID 588590
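Fluorescent replication assay read twice, at 0 min and 10 min after adding 50 nM (final) substrate. Enzyme (10 nM) and compounds were first incubated 15 min at room temperature; enzyme-free buffer wells were negative controls.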
PI5P4K alpha inh: blocks human PI5P4K alpha kinase activity; max response, %; AID 652105; P48426; PI5P4Kalpha enzyme, ADP-Glo luminescence, 60 min; hits give low values; 330,000 tested, 1.2% active; active = max response of -50% or lower; inconclusive = between -30% and -50%; inactive = -30% or higher; also: value at the top dose of about 77 µM
Target sequence (P48426 whole entry, looked up): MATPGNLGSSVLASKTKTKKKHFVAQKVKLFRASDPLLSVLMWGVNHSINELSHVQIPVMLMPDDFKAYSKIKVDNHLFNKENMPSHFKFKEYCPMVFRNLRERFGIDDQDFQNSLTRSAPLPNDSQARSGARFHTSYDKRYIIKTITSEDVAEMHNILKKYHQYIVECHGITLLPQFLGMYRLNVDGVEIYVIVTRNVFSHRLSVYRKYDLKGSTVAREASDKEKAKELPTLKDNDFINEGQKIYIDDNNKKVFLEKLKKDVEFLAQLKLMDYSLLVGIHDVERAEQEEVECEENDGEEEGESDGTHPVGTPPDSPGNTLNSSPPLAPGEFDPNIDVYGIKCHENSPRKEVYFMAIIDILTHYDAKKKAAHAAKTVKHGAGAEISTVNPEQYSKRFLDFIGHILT
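ADP-Glo luminescence end-point after a 60 min room-temperature kinase reaction. PI5P4Kalpha and substrate in HEPES pH 7.4 buffer with EGTA, 0.1% CHAPS and 5% DMSO; ATP at 5 microM final.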
PI4K2A block: inhibitors of human PI4K2A; purified PI4K2A, ADP-Glo luminescence, 1 h; hits give low values; activity change, negative = inhibition, % at 76.9 µM; Q9BTU6; AID 1346378; 420,000 tested, 0.13% active; in the data active = activity change below about -50%; inconclusive = mostly about -30% to -49%
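In this quantitative HTS, ADP production by PI4K2A was quantified luminescently after 1 h at ambient temperature; 100 microM adenosine served as plate-quality control.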
POLB inh: DNA polymerase beta (human) inhibition. P06746. Pol beta primer extension/strand displacement, fluorescence kinetic. Potency, µM (doses to about 114 µM), most hits filed as inhibitors. 340,000 tested, 1.3% active
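Human Pol beta at 10 nM; strand-displacement substrate 50 nM final. Compound exposure 15 min at room temperature before start, reaction 10 min at room temperature.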
TbPGK inh: validation of Trypanosoma brucei phosphoglycerate kinase inhibitors; shares compounds with Pol kappa inh-1; TbPGK coupled GAPDH assay, Kinase-Glo luminescence; Potency, µM (titrated, usually from 57.5 µM), actives largely listed as inhibitors; 500 tested, 79% active; AID 686980; also: nearly all actives have a fitted effect of over 65% in size
POLI cherry-pick: Inhibitors of human DNA polymerase iota, confirmation. shares compounds with Pol kappa inh-1. Pol iota primer extension, TAMRA/BHQ fluorescence. Potency, µM, usual class: inhibitors. 1,500 tested, 77% active. AID 720496
Pol kappa inh-2: Pol kappa (human) inhibition, cherry-pick confirmation | shares compounds with Pol eta inh-1 | purified Pol-kappa, fluorescent strand-displacement substrate | Potency, µM, hits mostly inhibitors | 920 tested, 76% active | AID 720501
Pol eta inh-2: confirmation of human DNA polymerase eta inhibitors. shares compounds with Pol eta inh-1. Pol eta primer extension, TAMRA/BHQ fluorescence, 10 min. Potency, µM, most hits filed as inhibitors. 2,600 tested, 64% active
A number is an active result. Unless noted, calls follow the shape of the dose curve; as a rule, active = well fitted curve in the direction sought with a large enough effect; inconclusive = small, poorly fitted or top-dose-only effect, or another doubt; inactive = no such curve, though single readings can be large; an effect the other way counts as inactive or inconclusive.

What do the screens show for `CCOc1cc(/C=N/NC(=O)c2ccccn2)ccc1OC(=O)c1cccs1`?
Pol eta inh-1: inactive; Pol kappa inh-1: inactive; POLI inh: inactive; PI5P4K alpha inh: inactive; PI4K2A block: inactive; POLB inh: inactive

How did CC(NC1=CC(=O)c2cccnc2C1=O)C(O)c1ccccc1 (stereo not drawn) do in these assays?
Pol eta inh-1: 16µM; Pol kappa inh-1: inactive; POLI inh: 4.5µM; PI5P4K alpha inh: inactive; PI4K2A block: inconclusive; POLI cherry-pick: 19; Pol eta inh-2: 24

Results for O=C(Cc1c(F)c(F)c(F)c(F)c1F)Nc1nc(-c2ccccc2)cs1 ?
Pol eta inh-1: inactive; Pol kappa inh-1: inactive; POLI inh: inactive; PI5P4K alpha inh: inactive; PI4K2A block: inactive; POLB inh: inactive

Results for O=C(CCN1C(=O)/C(=C\c2ccco2)SC1=S)Nc1ccc(C(=O)O)c(O)c1 ?
Pol eta inh-1: 8.9µM; Pol kappa inh-1: 20µM; POLI inh: inactive; PI5P4K alpha inh: -74; PI4K2A block: inactive; POLB inh: 100µM; POLI cherry-pick: 19; Pol kappa inh-2: 4.7; Pol eta inh-2: 5.4

What do the screens show for `O=C(O)C(c1ccccc1)N1C(=O)/C(=C\c2ccc(-c3ccccc3Cl)o2)SC1=S` (stereo not drawn)?
Pol eta inh-1: 40µM; Pol kappa inh-1: inactive; POLI inh: 11µM; PI5P4K alpha inh: inconclusive; PI4K2A block: inactive; POLB inh: inconclusive; TbPGK inh: 8.2µM; POLI cherry-pick: 60; Pol kappa inh-2: 11; Pol eta inh-2: 38

Results for Cc1ccc(SCC(Cc2ccccc2)N2CCN(C)CCC2=O)cc1 (stereo not drawn) ?
Pol kappa inh-1: inactive; POLI inh: inactive

How did Brc1ccc[n+](CCC2CCCCC2)c1 do in these assays?
Pol kappa inh-1: inactive; POLI inh: inactive

What do the screens show for `COc1ccc(/C=C2\C(=O)NC(=S)N2C(=O)c2ccc(C)cc2)cc1`?
Pol eta inh-1: 16µM; Pol kappa inh-1: inconclusive; POLI inh: 18µM; PI5P4K alpha inh: inconclusive; PI4K2A block: inactive; POLB inh: 20µM; POLI cherry-pick: inconclusive; Pol eta inh-2: inconclusive

What do the screens show for `O=C(CSc1ncccn1)N1CCCc2ccccc21`?
Pol eta inh-1: inactive; Pol kappa inh-1: inactive; POLI inh: inactive; PI5P4K alpha inh: inactive; PI4K2A block: inactive; POLB inh: inactive

Results for Cc1nn(C)cc1NC(=O)C[C@H]1CC[C@H]2[C@@H](COc3ccc(NC(=O)Nc4ccccc4)cc3C(=O)N2C)O1 ?
PI4K2A block: inactive

Results for O=C(O)c1ccccc1-c1c2cc(I)c(=O)c(I)c-2oc2c(I)c(O)c(I)cc12 ?
Pol eta inh-1: 16µM; Pol kappa inh-1: 22µM; POLI inh: 13µM; PI5P4K alpha inh: -99; PI4K2A block: inconclusive; TbPGK inh: 10µM; POLI cherry-pick: 19; Pol kappa inh-2: 30; Pol eta inh-2: 67

What do the screens show for `Cc1ccc(N2C(=O)c3ccccc3C2C(=O)c2ccc(O)cc2O)cc1` (stereo not drawn)?
Pol eta inh-1: 79µM; Pol kappa inh-1: 11µM; POLI inh: 11µM; PI5P4K alpha inh: -66; PI4K2A block: inactive; POLB inh: 35µM; POLI cherry-pick: 19; Pol eta inh-2: 30

Results for O=C(O)c1ccccc1/C=N/NC(=O)c1cc(-c2ccco2)nc2ccccc12 ?
Pol eta inh-1: 3.2µM; Pol kappa inh-1: 35µM; POLI inh: inconclusive; PI5P4K alpha inh: -94; PI4K2A block: inactive; POLB inh: 8.9µM; POLI cherry-pick: 17; Pol eta inh-2: 7.6

Results for Cc1ccc[n+](-c2nc([O-])sc2C=O)c1 ?
Pol eta inh-1: 22µM; Pol kappa inh-1: inconclusive; POLI inh: inconclusive; PI5P4K alpha inh: inconclusive; PI4K2A block: inactive; POLB inh: inconclusive; POLI cherry-pick: inconclusive; Pol eta inh-2: inconclusive

How did CC(=O)Nc1cccc(C(=O)/C=C/c2ccco2)c1 do in these assays?
Pol eta inh-1: inconclusive; Pol kappa inh-1: inactive; POLI inh: inconclusive; PI5P4K alpha inh: inactive; PI4K2A block: inactive; POLB inh: inactive

What do the screens show for `COc1ccc(NC(=O)C2CCN(S(=O)(=O)c3c(C)noc3/C=C/c3ccco3)CC2)cc1`?
Pol eta inh-1: 32µM; Pol kappa inh-1: inconclusive; POLI inh: inconclusive; PI4K2A block: inconclusive; POLB inh: 25µM; TbPGK inh: 10µM; POLI cherry-pick: 24; Pol kappa inh-2: 12; Pol eta inh-2: 27

Results for CCOC(=O)C1=C(C)N(C[C@@H]2CC[C@@H](Cc3ccc(-c4ccccc4)cc3)O2)C(=O)NC1c1ccc(SCc2ccco2)c([N+](=O)[O-])c1 (stereo partly drawn) ?
Pol eta inh-1: 13µM; Pol kappa inh-1: inconclusive; POLI inh: inconclusive; PI5P4K alpha inh: -70; PI4K2A block: inactive; POLI cherry-pick: 60; Pol kappa inh-2: 17; Pol eta inh-2: 48

What do the screens show for `CN(C)c1ccc(CNC(=O)c2ccc3c(c2)N(C)C(=O)C2CCCCN32)cc1` (stereo not drawn)?
Pol eta inh-1: inactive; Pol kappa inh-1: inactive; POLI inh: inactive; PI4K2A block: inactive; POLB inh: inactive

Results for CC1(C)OC[C@@H]2O[C@@]3(C(=O)O)OC(C)(C)O[C@H]3[C@@H]2O1 ?
PI4K2A block: inactive

What do the screens show for `Cn1c(SCC(=O)N/N=C/C=C/c2ccco2)nc2ccccc21`?
Pol eta inh-1: 14µM; Pol kappa inh-1: 79µM; POLI inh: 35µM; PI5P4K alpha inh: inconclusive; PI4K2A block: inactive; POLB inh: 22µM; POLI cherry-pick: 67; Pol eta inh-2: 76

Results for N#C/C(=C\c1ccc(-c2cc(Cl)ccc2Cl)o1)C(=O)Nc1ccccc1C(=O)O ?
Pol eta inh-1: 40µM; Pol kappa inh-1: inconclusive; POLI inh: inconclusive; PI4K2A block: inactive; POLB inh: inconclusive; POLI cherry-pick: 75; Pol kappa inh-2: 11; Pol eta inh-2: inconclusive
